# From PubChem BioAssay
# KCNQ2 enhance: enhances the rat KCNQ2 potassium channel. O88943. CHO-K1 KCNQ2, FluxOR thallium flux fluorescence; stronger effect = higher value. B-score at 10 µM. 310,000 compounds, 0.54% hits;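 active means fluorescence ratio B-score at least 3 SD of library B-scores, with initial fluorescence B-score within 3 of them, cut at about 5.3 in these data; same plate scores as AID 2156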;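 further: B-score of peak minus minimum over baseline fluorescence ratio after K+ and Tl+ stimulus; positive B-score means potentiation of KCNQ2 with more thallium influx and brighter signal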
# KCNQ2 block: blocks the rat KCNQ2 potassium channel | CHO-K1 KCNQ2, FluxOR thallium flux, 20 min; stronger effect = lower value | B-score at 10 µM | O88943 | 310,000 compounds, 1.1% hits;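 active means fluorescence ratio B-score at most minus 3 library SDs, with starting brightness B-score within 2 library SDs, cut at about -5.5 in these data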
# Kir21 confirm: confirmation of mouse Kir2.1 potassium channel inhibitors | shares compounds with KCNQ2 enhance | Kir2.1-expressing cells, FluxOR thallium flux fluorescence; stronger effect = lower value | Tl flux remaining, % of negative control (stronger effect = lower value), % at 10 µM | 2,300 compounds, 41% hits;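 active means Primary-screen hit whose thallium flux fell at least 3 control SD below untreated wells in both duplicates, with normal baseline fluorescence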;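 further: 0% = blank wells without stimulus and 100% = stimulated no-compound controls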
# Target sequence (P35561 whole entry, looked up): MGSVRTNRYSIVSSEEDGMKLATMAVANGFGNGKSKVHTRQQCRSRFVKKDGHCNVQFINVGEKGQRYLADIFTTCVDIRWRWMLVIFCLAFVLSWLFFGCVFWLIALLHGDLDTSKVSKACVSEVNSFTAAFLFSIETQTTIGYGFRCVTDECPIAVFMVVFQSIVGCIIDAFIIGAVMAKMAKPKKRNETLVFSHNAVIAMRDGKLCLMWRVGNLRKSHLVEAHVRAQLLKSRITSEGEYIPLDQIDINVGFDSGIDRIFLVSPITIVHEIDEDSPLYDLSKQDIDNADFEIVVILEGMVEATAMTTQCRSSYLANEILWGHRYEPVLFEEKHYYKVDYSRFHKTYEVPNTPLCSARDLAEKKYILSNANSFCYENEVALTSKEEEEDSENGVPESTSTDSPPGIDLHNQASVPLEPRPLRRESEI
# HEK293 Tl flux: parental HEK293 activity in Kir2.1 inhibitor counter-screen. shares compounds with KCNQ2 enhance. parental HEK293 cells, FluxOR thallium flux fluorescence; 0% = unstimulated blank wells. FluxOR signal as % of negative control (100 = no effect), % at 10 µM. 2,300 compounds, 19% hits;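 active means dye signal at least 3 control SD above or below untreated wells in both duplicates, raw fluorescence within 3, either direction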;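 further: percent is based on the flux ratio of peak minus minimum fluorescence over baseline F0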
# CHO-K1 ctr: counter-screen for KCNQ2 potentiators: effect in parental CHO-K1 cells; shares compounds with KCNQ2 enhance; FluxOR thallium flux fluorescence; zero = vehicle mean+3SD, 100% = vehicle-minus-blank window; activity increase over 3SD of controls, % at 10 µM; 1,200 compounds, 43% hits; AID 2282;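 active means signal rise of at least 3 SD above the untreated control mean, in both duplicate wells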;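 further: counter screen of KCNQ2 potentiator hits so any rise reflects channel-independent effects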
# KCNQ1 pot spec: human KCNQ1 counter-target activity of KCNQ2 potentiators. AID 2283. shares compounds with KCNQ2 enhance. CHO KCNQ1 stable, FluxOR thallium flux fluorescence; beyond 3SD, as % of vehicle-control signal. 1,200 compounds, 28% hits. activation over 3SD threshold, % at 10 µM;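 active means fluorescence ratio rise of at least 3 SD of vehicle wells above their mean, in both replicate wells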;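 further: 0% = vehicle mean plus 3 SD and 100% = vehicle minus unstimulated blank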
# KCNQ2 pot confirm: confirmation of rat KCNQ2 potassium channel potentiators; potentiation, less the hit threshold, % at 10 µM; 1,200 compounds, 68% hits; CHO-KCNQ2 cells, FluxOR thallium flux fluorescence; shares compounds with KCNQ2 enhance;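 active means fluorescence ratio rising 3 SD or more over the vehicle control mean in both replicates, plus primary screen hit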;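 further: peak minus minimum thallium fluorescence divided by baseline after K/Tl stimulus; 0% = vehicle mean plus 3 SD and 100% = vehicle minus unstimulated blank difference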
# Kir2-1 sel: tests whether KCNQ2 potentiators also affect mouse Kir2.1 | HEK293 Kir2.1, FluxOR thallium flux fluorescence | AID 2345 | shares compounds with KCNQ2 enhance | 1,200 compounds, 2% hits | activity over 3SD threshold, % at 10 µM;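 active means fluorescence ratio rise of at least 3 SD above the vehicle-control mean, seen in both replicates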;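 further: 0% = vehicle mean plus 3 SD and 100% = vehicle minus no-stimulus blank window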
# KCNQ2 W236L MoA: potentiates the retigabine-insensitive rat KCNQ2 W236L mutant channel; shares compounds with KCNQ2 enhance; CHO KCNQ2-W236L, automated patch clamp current; current increase over 3SD of negative controls (%), stronger effect = higher value, % at 25 µM; 940 compounds, 10% hits;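 active means current increase at least 3 SD of the untreated controls above them in both duplicate recordings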
# An asterisk follows results filed as active; i = inactive; / = no result shown. Rows were chosen to be rich in hits. Some 1.6% of all compounds tested hit in one or more screens of this group.
SMILES,KCNQ2 enhance,KCNQ2 block,Kir21 confirm,HEK293 Tl flux,CHO-K1 ctr,KCNQ1 pot spec,KCNQ2 pot confirm,Kir2-1 sel,KCNQ2 W236L MoA
CCc1cc(-c2n[nH]c(=S)n2C(C)c2ccccc2)cs1 (stereo not given),1.9,i,50%*,i,/,/,/,/,/
CN(Cc1ccccc1)C(=O)COC(=O)c1cc(NS(=O)(=O)c2cccs2)ccc1O,2.7,i,/,/,/,/,/,/,/
CCc1ccc(NC(=O)C(=O)NNC(=O)c2cccc(OC)c2)cc1,6.4*,i,i,196%*,5.0*,-13,4.9*,-21,i
Cc1noc(C)c1CSCC(=O)Nc1nc2ccc(F)cc2s1,/,i,/,/,/,/,/,/,/
O=C1NCCCc2c1oc1ccc(O)cc21,0.28,i,/,/,/,/,/,/,/
Cc1ccc(NC(=O)c2cc(-c3ccc(C)o3)nc3ccccc23)cc1,/,i,/,/,/,/,/,/,/
COc1cc(C(=O)OCC(=O)N2CCC(Cc3ccccc3)CC2)cc(OC)c1OC,5.6*,i,i,67%*,-8,-14,35*,-50,i
CCCCCN(C(=O)CN1CCC(Cc2ccccc2)CC1)c1c(N)n(CCCC)c(=O)[nH]c1=O,1.2,i,/,/,/,/,/,/,/
CC(=O)Nc1ccc2c(c1)CCc1ccccc1-2,/,i,/,/,/,/,/,/,/
CCCCOc1c(Br)cc(/C=N/O)cc1OCC,/,i,74%*,i,/,/,/,/,/
COc1cc(CNCCc2ccc(F)cc2)ccc1OCc1ccc(Cl)nc1,/,i,32%*,i,/,/,/,/,/
CN(CC(=O)Nc1cccc(F)c1)C(=O)CC1CC2CCC1C2 (stereo not given),/,i,/,/,/,/,/,/,/
O=C(NC(=S)Nc1nc(-c2ccccc2)cs1)c1ccco1,5.4*,i,i,i,-3,81*,1.2*,-35,i
Cc1ccc(S(=O)(=O)c2c(N)n(NC(=O)c3ccccc3C)c3nc4ccccc4nc23)cc1,5.3,i,i,i,98*,-8,-3,-39,i
O=C(Nc1cccnc1)c1cc(-c2ccccc2)on1,1.4,i,/,/,/,/,/,/,/
CC1CN(C(=S)NC2CCCC2)CC(C)O1 (stereo not given),1.3,i,/,/,/,/,/,/,/
COCCN(C(=O)COC(=O)/C=C/c1ccc2c(c1)OCO2)c1c(N)n(Cc2ccccc2)c(=O)[nH]c1=O,0.07,i,/,/,/,/,/,/,/
COCCCN=Cc1c(C)[nH]n(-c2ccc(Br)cc2Br)c1=O,/,i,/,/,/,/,/,/,/
CCNC(=O)CCSc1nnc(-c2ccco2)o1,/,i,/,/,/,/,/,/,/
COc1ccc(C(=O)NC2CCSc3ccccc32)cc1F (stereo not given),0.03,i,/,/,/,/,/,/,/
O=C(Nc1cc(Cl)ccc1N1CCOCC1)c1cc2ccccc2o1,/,i,/,/,/,/,/,/,/
C=CCn1c(C)cc(-c2csc(NC(=O)CCc3nc4ccccc4c(=O)[nH]3)n2)c1C,/,i,/,/,/,/,/,/,/
O=c1cc(CN2CCc3ccccc32)c2ccc(O)cc2o1,/,i,/,/,/,/,/,/,/
O=C1NC(c2ccccc2)=C(c2nc3ccccc3s2)C(c2ccccc2)N1 (stereo not given),5.9*,i,i,i,18*,-18,8.2*,-19,i
